Data from the antibiotic and cytotoxicity screens of Wong et al. (2023).
Screen size: about 39,000 compounds; about 3,300 (8.5%) were called active. This excerpt belongs to a sample that is enriched for actives.

system: HepG2; experiment: cytotoxicity call (relative viability < 0.9); conditions: 10 µM

SMILES | cytotoxicity call
C[C@@H]1CCCCO[C@H](CN(C)Cc2ccc3c(c2)OCO3)[C@@H](C)CN([C@@H](C)CO)C(=O)c2cc(NS(=O)(=O)c3ccccc3)ccc2O1 | inactive
CO[C@H]1CN(C)C(=O)c2ccc(NS(=O)(=O)c3cn(C)cn3)cc2OC[C@@H](C)N(Cc2cccc(F)c2)C[C@@H]1C | inactive
CNC[C@@H]1OCCCC[C@@H](C)Oc2ccc(NC(=O)Nc3ccc(C(F)(F)F)cc3)cc2C(=O)N([C@H](C)CO)C[C@@H]1C | inactive
C[C@@H](NC(=O)[C@@H]1CCCC[C@H]1C(=O)O)c1ccccc1.C[C@@H](NC(=O)[C@H]1CCCC[C@H]1C(=O)O)c1ccccc1 | inactive
C[C@@H]1CCCCO[C@H](CN(C)Cc2ccc(C(F)(F)F)cc2)[C@@H](C)CN([C@@H](C)CO)C(=O)c2cc(NC(=O)Nc3ccccc3)ccc2O1 | active
COC(=O)[C@@H]1N2C(=O)[C@@H](N3C[C@](C)(OC)O[C@@H](Cc4ccccc4)[C@H]3/C=C/C3CC3)[C@H]2SC1(C)C | inactive
CC(C)NC(=O)Nc1ccc2c(c1)C(=O)N([C@@H](C)CO)C[C@@H](C)[C@@H](CN(C)C(=O)Nc1ccc(F)cc1)OCCCC[C@@H](C)O2 | inactive
C[C@H]1CN([C@@H](C)CO)C(=O)c2cc(NC(=O)NC3CCCCC3)ccc2O[C@@H]1CN(C)Cc1ccc(-c2ccccc2)cc1 | active
CC(C)NC(=O)Nc1ccc2c(c1)CC(=O)N([C@H](C)CO)C[C@H](C)[C@@H](CN(C)Cc1ccc(Oc3ccccc3)cc1)O2 | inactive
COc1ccc(NC(=O)Nc2ccc3c(c2)C(=O)N([C@H](C)CO)C[C@@H](C)[C@@H](CN(C)Cc2ccncc2)OCCCC[C@@H](C)O3)cc1 | inactive
COc1ccc(NC(=O)N(C)C[C@@H]2OCCCC[C@@H](C)Oc3ccc(NC(=O)c4ccccc4)cc3C(=O)N([C@@H](C)CO)C[C@@H]2C)cc1 | inactive
Cc1noc(C)c1S(=O)(=O)Nc1ccc2c(c1)C(=O)N([C@H](C)CO)C[C@@H](C)[C@H](CN(C)Cc1ccc(C(F)(F)F)cc1)OCCCC[C@@H](C)O2 | inactive
C#CC1(OC(C)=O)CCC2C3CCC4=CC(=O)CCC4C3CCC21C (stereo not drawn) | inactive
Cc1ccc(S(=O)(=O)Nc2ccc3c(c2)CC(=O)N([C@@H](C)CO)C[C@H](C)[C@H](CN(C)Cc2ccc(Oc4ccccc4)cc2)O3)cc1 | inactive
C[C@@H]1CN([C@H](C)CO)C(=O)Cc2cc(NC(=O)CCCCCC(=O)Nc3ccccc3N)ccc2O[C@H]1CN(C)CC1CCCCC1 | inactive
COc1ccc([C@H]([C@H](Cc2ccccc2)OC(C)=O)N(C/C=C\[C@@H](O)c2ccccc2)[C@@H](Cc2ccccc2)C(OC)OC)cc1 | inactive
C[C@H]1CN([C@@H](C)CO)C(=O)c2cccc(NC(=O)Nc3ccc4c(c3)OCO4)c2O[C@@H]1CN(C)Cc1ccc(Oc2ccccc2)cc1 | inactive
C[C@H]1CCCCO[C@@H](CN(C)Cc2ccc(C(F)(F)F)cc2)[C@@H](C)CN([C@@H](C)CO)C(=O)c2cc(NS(=O)(=O)c3ccccc3)ccc2O1 | inactive
C[C@@H]1CN([C@H](C)CO)S(=O)(=O)c2ccc(C#Cc3cccnc3)cc2O[C@@H]1CN(C)C(=O)Nc1ccc2c(c1)OCO2 | inactive
COc1ccc(S(=O)(=O)N(C)C[C@@H]2Oc3ccc(NS(=O)(=O)c4cn(C)cn4)cc3C(=O)N([C@H](C)CO)C[C@@H]2C)cc1 | inactive
Cc1noc(C)c1S(=O)(=O)Nc1ccc2c(c1)CC(=O)N([C@H](C)CO)C[C@H](C)[C@H](CN(C)C(=O)Nc1ccccc1)O2 | inactive

SMILES | cytotoxicity call
Cc1nc(COP(=O)(O)O)cc2c1[O][Mn][O]c1c(cc(COP(=O)(O)O)nc1C)CN(CC(=O)O)CCN(CC(=O)O)C2 | inactive
FC(F)(F)c1ccccc1-c1ncc(-c2ccccc2)o1 | inactive
COC(=O)[C@@H](C)N(C#N)c1nc(C)cc(C)n1 | inactive
C[C@@H]1CN([C@@H](C)CO)C(=O)c2cc(NC(=O)Cn3cnnn3)ccc2O[C@H]1CN(C)Cc1ccc(C(F)(F)F)cc1 | inactive
C[C@@H]1CN([C@H](C)CO)C(=O)c2cc(C#CC(C)(C)O)cnc2O[C@H]1CN(C)Cc1cccc(C(=O)O)c1 | inactive
CCCCN(CCCC)CCCOC(=O)c1ccc(N)cc1.O=S(=O)(O)O | inactive
COc1ccc(CN(C)C[C@H]2OCCCC[C@@H](C)Oc3ccc(NC(=O)NC(C)C)cc3C(=O)N([C@H](C)CO)C[C@@H]2C)cc1 | inactive
Cc1ccc(S(=O)(=O)N(C)C[C@@H]2OCCCC[C@H](C)Oc3ccc(NS(=O)(=O)c4ccc(F)cc4)cc3C(=O)N([C@H](C)CO)C[C@H]2C)cc1 | inactive
C[C@@H]1CN([C@H](C)CO)C(=O)c2cc(NS(=O)(=O)c3ccc(F)cc3)ccc2O[C@@H]1CN(C)Cc1ccc(-c2ccccc2)cc1 | active
C[C@@H]1CN([C@@H](C)CO)C(=O)c2cc(NC(=O)C3CC3)ccc2O[C@@H]1CN(C)S(=O)(=O)c1cccs1 | inactive
Cc1noc(C)c1S(=O)(=O)Nc1ccc2c(c1)CC(=O)N([C@H](C)CO)C[C@@H](C)[C@H](CN(C)S(=O)(=O)c1ccc(F)cc1)O2 | inactive
C[C@@H]1CCCCO[C@H](CN(C)Cc2ccc3c(c2)OCO3)[C@@H](C)CN([C@@H](C)CO)C(=O)c2cc(NC(=O)NC3CCCCC3)ccc2O1 | active
CC(C)NC(=O)Nc1ccc2c(c1)C(=O)N([C@@H](C)CO)C[C@H](C)[C@@H](CN(C)S(=O)(=O)c1ccc(F)cc1)O2 | inactive
C[C@@H]1CN([C@@H](C)CO)C(=O)c2cccc(NC(=O)Nc3ccc(F)cc3)c2O[C@@H]1CN(C)S(C)(=O)=O | inactive
COCCOC(=O)N1C(=O)[C@@]2(c3cc(C#CC4(O)CCCCCC4)ccc31)[C@H](c1ccc(OCCO)cc1)N1[C@H](c3ccccc3)[C@H](c3ccccc3)OC(=O)[C@H]1[C@@H]2C(N)=O | inactive
Cl.N=C(N)NCCCC(N)C(=O)O (stereo not drawn) | inactive
C[C@H]1CN([C@@H](C)CO)S(=O)(=O)c2ccc(C#Cc3cccc(F)c3)cc2O[C@@H]1CN(C)S(=O)(=O)c1ccccc1F | inactive
COc1cccc(S(=O)(=O)N(C)C[C@H]2Oc3ncc(C#CCC(C)C)cc3C(=O)N([C@@H](C)CO)C[C@H]2C)c1 | inactive
COc1ccc(CN(C)C[C@@H]2Oc3ccc(NC(=O)CCCCCC(=O)Nc4ccccc4N)cc3CC(=O)N([C@H](C)CO)C[C@@H]2C)cc1 | inactive
C[C@@H]1CN([C@H](C)CO)C(=O)c2cc(NC(=O)Nc3ccc(C(F)(F)F)cc3)ccc2O[C@H]1CN(C)Cc1ccc(-c2ccccc2)cc1 | active
C[C@H]1CN([C@@H](C)CO)S(=O)(=O)c2ccc(C#Cc3ccncc3)cc2O[C@@H]1CN(C)C(=O)C1CCCCC1 | active

SMILES | cytotoxicity call
C[C@@H]1CCCCO[C@@H](CN(C)CC2CCCCC2)[C@H](C)CN([C@H](C)CO)C(=O)c2cc(NC(=O)c3ccccc3)ccc2O1 | inactive
C[C@H](CO)N1C[C@H](C)[C@H](CN(C)Cc2ccc3c(c2)OCO3)Oc2ccc(NC(=O)Nc3ccc(C(F)(F)F)cc3)cc2C1=O | active
O=c1c(O)c(-c2ccc(O)c(O)c2)oc2cc(O)cc(O)c12 | inactive
N#Cc1ccc[nH]c1=O | inactive
C=CCOC(=O)O[C@H]1[C@@H](OC)O[C@H](COC(=O)NCCCCCC(=O)NO)[C@H]2OC(=O)[C@@H](Cc3cccc(Br)c3)C/C=C/C[C@H](Cc3ccccc3)C(=O)O[C@H]12 | inactive
CNC[C@H]1Oc2c(NS(=O)(=O)c3cn(C)cn3)cccc2C(=O)N([C@@H](C)CO)C[C@@H]1C | inactive
C[C@H](CO)N1C[C@H](C)[C@@H](CN(C)S(=O)(=O)c2cccs2)Oc2ccc(NS(=O)(=O)c3cccs3)cc2C1=O | inactive
COc1c(O)cc2c(c1O)C1OC(CO)C(O)C(O)C1OC2=O (stereo not drawn) | inactive
COc1ccc([Si](C)(C)[C@H]2[C@H](CCO)O[C@@]3(C(=O)N(Cc4ccccc4)c4ccc(N(C=O)c5ccccc5)cc43)[C@@H]2C)cc1 | active
C[C@H]1CN([C@@H](C)CO)C(=O)c2cc(C#CC(C)(C)O)cnc2O[C@@H]1CN(C)C(=O)CN(C)C | inactive
CCO[C@H]1OC(C(=O)N2CCN(Cc3ccc4c(c3)OCO4)CC2)=C[C@@H](C)[C@@H]1CCCOC(=O)NCCCCCC(=O)NO | inactive
C[C@H](CO)N1C[C@H](C)[C@@H](CN(C)Cc2ccncc2)Oc2cc(C#CCN(C)C)ccc2S1(=O)=O | inactive
C[C@@H]1CN([C@@H](C)CO)C(=O)c2cc(NS(=O)(=O)c3cn(C)cn3)ccc2O[C@@H]1CN(C)Cc1ccc(C(=O)Nc2ccccc2N)cc1 | inactive
C[C@H]1CCCCO[C@H](CN(C)S(=O)(=O)c2ccc(F)cc2)[C@@H](C)CN([C@@H](C)CO)C(=O)c2cc(NC(=O)Nc3ccc(F)cc3)ccc2O1 | inactive
CN(C)CCCNC(=O)C[C@@H]1CC[C@@H]2[C@H](COC[C@H](O)CN2S(=O)(=O)c2ccc(Cl)cc2)O1 | inactive
C=CC1CN2CCC1CC2C(O)c1ccnc2ccc(OC)cc12.O=C(O)C(O)C(O)C(O)C(O)CO (stereo not drawn) | inactive
C[C@@H]1CN([C@@H](C)CO)C(=O)c2cc(NC(=O)CCC(F)(F)F)ccc2O[C@@H](C)CCCCO[C@H]1CN(C)Cc1ccc2c(c1)OCO2 | inactive
CCC1(O)CC2CN(CCc3c([nH]c4ccccc34)C(C(=O)OC)(c3cc4c(cc3OC)N(C)C3C(O)(C(=O)OC)C(OC(C)=O)C5(CC)C=CCN6CCC43C65)C2)C1.O=S(=O)(O)O (stereo not drawn) | active
CN(C)CCCNC(=O)C[C@@H]1CC[C@@H]2[C@H](COC[C@H](O)CN2S(=O)(=O)c2ccccc2)O1 | inactive
C[C@@H]1CN([C@H](C)CO)C(=O)Cc2cc(NC(=O)Nc3cccc4ccccc34)ccc2O[C@H]1CN(C)Cc1ccc(C(F)(F)F)cc1 | inactive
C[C@H](CO)N1C[C@H](C)[C@@H](CN(C)Cc2ccc(C(=O)O)cc2)Oc2ncc(C#CCN(C)C)cc2C1=O | inactive
